# Bioassay records as filed in PubChem.
# G9a block: qHTS Assay for Inhibitors of Histone Lysine Methyltransferase G9a; G9a H3K9 monomethylation, AlphaScreen, 2 h; Histone-lysine N-methyltransferase EHMT2 (Homo sapiens), Q96KQ7; Potency, µM (top dose mostly 102 µM), without a hit: at the top dose activity, negative = inhibition, usual class: inhibitors; 350,000 tested, 8.8% active; further: on the % scale 0 is the no-effect control and ±100 the full control effect; nearly all actives have a fitted effect of over 75% in size
# Target sequence (Q96KQ7 913-1193 limits assumed): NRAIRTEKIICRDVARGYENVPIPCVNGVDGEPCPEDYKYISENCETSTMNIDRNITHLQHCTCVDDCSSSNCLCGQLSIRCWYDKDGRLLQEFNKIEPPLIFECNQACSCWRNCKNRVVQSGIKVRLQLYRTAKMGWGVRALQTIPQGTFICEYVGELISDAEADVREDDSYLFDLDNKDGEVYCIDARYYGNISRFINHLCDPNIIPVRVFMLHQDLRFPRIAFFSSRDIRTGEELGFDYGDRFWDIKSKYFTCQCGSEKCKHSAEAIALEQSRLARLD
#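 Quantitative HTS format: methyltransferase activity on a biotin-tagged H3K9 peptide is measured by AlphaScreen, using a rabbit anti-monomethyl-H3K9 antibody with streptavidin donor and anti-IgG acceptor beads. Final levels are 20 nM enzyme, 500 nM peptide, 20 uM SAM; 2 h RT.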
# HP1b chromo inh: HTS for Inhibitors of HP1-beta Chromodomain Interactions with Methylated Histone Tails | 390,000 tested, 0.56% active | AlphaScreen HP1-beta / biotin-H3K9me3 peptide binding | Chromobox protein homolog 1 (Homo sapiens), P83916 | Potency, µM (titrated, usually from 114 µM), inactives show at the top dose activity change, negative = inhibition, most hits filed as inhibitors; further: nearly all actives have a fitted effect of over 70% in size
# Target sequence (P83916 whole entry, looked up): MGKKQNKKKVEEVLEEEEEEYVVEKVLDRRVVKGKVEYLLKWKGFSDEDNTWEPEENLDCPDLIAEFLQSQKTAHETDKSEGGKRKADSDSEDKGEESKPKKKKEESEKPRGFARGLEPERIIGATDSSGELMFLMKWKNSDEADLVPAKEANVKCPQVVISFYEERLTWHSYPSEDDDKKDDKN
#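 AlphaScreen: HP1-beta (50 nM) preformed 30 min with biotin-H3(1-18)K9me3 peptide (50 nM) in PBS pH 7.4, 0.01% Tween-20. Compound added for 30 min at RT, then streptavidin donor/nickel chelate acceptor beads (10 ug/mL) for 30 min.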
# Sfp PPTase inh: qHTS Assay for Inhibitors of Bacillus subtilis Sfp phosphopantetheinyl transferase (PPTase); 4'-phosphopantetheinyl transferase ffp (Bacillus subtilis), Q9F4F7; Biochemical Sfp PPTase activity, qHTS; Potency, µM, inactives show largest response in the series, negative = inhibition, hits mostly inhibitors; 310,000 tested, 3.5% active; AID 1490, 2009;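 further: the enzyme is Sfp with the accession as filed and its product quenches rhodamine fluorescence; 0% = enzyme reaction without inhibitor and -100% = no enzyme wells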
#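 Reaction rates are the 30-min fluorescence difference (ex 525, em 598 nm) in wells containing 15 nM Sfp, 5 uM rhodamine-CoA and 12.5 uM BHQ-2-YbbR at pH 7.6 with 10 mM MgCl2.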
# BAZ2B block: qHTS Assay for Inhibitors of BAZ2B | Bromodomain adjacent to zinc finger domain protein 2B (Homo sapiens), Q9UIF8 | Potency, µM (doses to about 114 µM), for inactives: top-dose activity change, negative = inhibition, hits mostly inhibitors | 360,000 tested, 4.4% active | AlphaScreen BAZ2B-H3K14Ac peptide displacement | AID 504333, 2011; further: on the % scale 0 is the no-effect control and ±100 the full control effect; nearly all actives have a fitted effect of over 60% in size
#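 BAZ2B 50 nM plus b-H3(5-23)K14Ac 50 nM, PBS pH 7.4/0.01% Tween-20, 30 min RT; compound added (max 110 uM), 30 min RT; streptavidin donor/Ni-chelate acceptor beads 10 ug/mL final, 20 min dark; AlphaScreen read.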
# JMJD2A Tudor: qHTS Assay for Inhibitors of JMJD2A-Tudor Domain | Lysine-specific demethylase 4A (Homo sapiens), O75164 | AlphaScreen JMJD2A-Tudor / H3K4me3 peptide binding | Potency, µM (series often up to 114 µM), inactives show at the highest dose activity change, negative = inhibition, most hits filed as inhibitors | 390,000 tested, 4.4% active | AID 504339, 2011; further: on the % scale 0 is the no-effect control and ±100 the full control effect; nearly all actives have a fitted effect of over 50% in size
# * = called active by the depositor; ? = inconclusive; / = not tested or not shown; [ ] = dose if it differs, or a comment. Compounds with a hit are over-represented: about 12% of the library has one in this group of screens. The call rests on the fitted dose curve; in most records, active means well fitted curve in the direction sought with a large enough effect; inconclusive means small, poorly fitted or top-dose-only effect, or another doubt; inactive means no such curve, though single readings can be large; an effect the other way counts as inactive or inconclusive. Potency means the concentration at half of the fitted maximal effect.
SMILES,G9a block,HP1b chromo inh,Sfp PPTase inh,BAZ2B block,JMJD2A Tudor
Cc1ccc(C(=O)N/C(=C\c2ccc(-c3ccccc3[N+](=O)[O-])o2)C(=O)NCCCN(C)C)cc1,50µM*,-13%,-11%,?,?
CCCCn1cnc2c(Sc3c([N+](=O)[O-])ncn3C)nc(N)nc21,/,13%,/,/,-4%
COc1ccccc1N1CC=C(c2cccc([N+](=O)[O-])c2)NC1=O,40µM*,35%,-11%,-20%,-14%
O=C(CN(C(=O)c1ccc(Cl)cc1)C1CCCCC1)Nc1ccc(Cl)c([N+](=O)[O-])c1,-4%[59 µM],8%,16%,-36%,?
CC(=O)Nc1ccc(NC(=O)CS(=O)(=O)Cc2ccccc2)cc1,50%,27%,20%,1%,4%
Cc1ccc(CS(=O)(=O)CCC(=O)NCC2CCCO2)cc1 (centres undefined),-2%[12.7 µM],32%,-1%,8%,-13%
CNC(=O)C1(C(F)(F)F)C/C(=C\CCO)CCCO1 (centres undefined),-13%,47%,21%,-29%,-1%
Cc1ccc(C)c(NC(=O)c2ncn[nH]2)c1,-6%,5%,-12%,?,-18%
CC1=NN(c2ccccc2)C(=O)/C1=C/c1cc2cc(C)ccc2nc1N1CCCCC1,-15%[0.0925 µM],/,-24%,8.9µM*,/
CCOC(=O)CNC(=O)/C=C/c1ccc2c(c1)OCO2,4%,18%,13%,-16%,-2%
CC(C)c1ccc(N=C(N)N=C(N)N)cc1,14%,17%,16%,-4%,-20%
COC(=O)c1c(NC(=O)c2cnccn2)sc2c1CCC2,20%[2.33 µM],43%,-23%,-14%,-8%
O=c1[nH]c2cc3c(cc2cc1CN(CCc1ccccc1)Cc1nnnn1CC1CCCO1)OCO3 (centres undefined),?,26%,56µM*,-22%,-7%
Cc1c(N=C2NN=C(c3c[nH]c4ccccc34)CS2)c(=O)n(-c2ccccc2)n1C,45µM*,22%,?,-28%,?
CC(c1ccccc1)N1CCC(CNC(=S)Nc2cccc(Cl)c2)C1 (centres undefined),-51%,19%,4%,-13%,-26%
CCOc1ccccc1C(=O)NCC(c1ccc(N(C)C)cc1)N1CCc2ccccc21 (centres undefined),13µM*,?,/,5.6µM*,10µM*
CC(=O)Nc1ccc(S(=O)(=O)NNC(=O)COc2cccc3ccccc23)cc1,2%,21%,-3%,-4%,-15%
Cc1ccc(C(=O)C2=C(O)C(=O)N(Cc3cccnc3)C2c2cccc([N+](=O)[O-])c2)o1 (centres undefined),/,10%,0%,?,?
c1ccc2c(c1)OCC(c1nnc3sc(-c4ccc5c(c4)OCO5)nn13)O2 (centres undefined),5µM*,?,25µM*,-4%,-29%
Cc1cccc(C)c1NC(=S)N(CCN(C)C)C(C)c1cccnc1 (centres undefined),-1%[59 µM],31%,79µM*,-24%,-13%
COc1ccc(-c2[nH]c(-c3ccccc3)nc2SCC(=O)NCc2ccco2)cc1OC,-28%,28%,-6%,3%,-22%
COc1ccc(C(C#N)=Cc2ccc(NC(C)=O)cc2)cc1,/,10%[57 µM],/,/,3%
COC1=C(OC)C(=O)C(CCCCCCCCCCO)=C(C)C1=O,?,/,4%,50µM*,/
CC(=O)N1c2ccc(S(=O)(=O)N3CCCCC3)cc2CC1C(=O)NCc1ccc(N(C)C)cc1 (centres undefined),40µM*,-14%,0%,-34%,28µM*
O=C(CC1CCCCC1)NCc1ccc(Cl)cc1,16%[0.501 µM],20%,-5%,-3%,-1%
Cc1ccccc1C1=CCN(c2ncc(NC(=O)c3ccc(Cl)cc3)cc2C(=O)O)CC1,?,?,/,50µM*,79µM*
CCCC(=O)N1c2ccccc2C(=C2SC(C(=O)OC)=C(C(=O)OC)S2)C(=S)C1(C)C,1.8µM*,14µM*,-4%,5.6µM*,-30%[11.4 µM]
O=C(CSc1nccn1Cc1ccc(Cl)cc1)Nc1ccc2c(c1)OCCO2,?,-12%[57 µM],/,?,50µM*
O=C1ON=C(c2ccccc2)/C1=C/c1ccc(O)c(O)c1,25µM*,8.9µM*,50µM*,28µM*,14µM*
COC(=O)c1cccnc1NC(=S)NNC(=O)c1ccncc1,?,39%,10µM*,-4%,24%
